# About 79,000 compounds went through this panel and 15% of them were active in at least one assay; those are over-represented in the sample as a whole. The source made the active and inactive calls. Rule as the data show it: active = growth inhibition above about 70%; inactive = the rest.
# Experiment: NCI Yeast Anticancer Drug Screen. Data for the CLN2oe strain (AID 163);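 also: 0% = growth of vehicle-only control cultures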
# Details: S. cerevisiae CLN2oe strain, at 11.0 µM, hits give high values
# Summary of the method: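 Compound-treated yeast; growth vs vehicle ctrl = % inhibition. Genetically altered strain (cell-cycle control).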
row,Structure (SMILES),growth inhibition
1,CCN(CC)CC[n+]1ccc2c(C)c3[nH]c4ccc(O)cc4c3c(C)c2c1,-8% (inactive)
2,O=[n+]1c2ccc(Cl)cc2n([O-])c2ccc(Cl)cc21,0% (inactive)
3,CCOP(=O)(OCC)C(Cc1ccccc1)N=C(c1ccccc1)c1ccccc1 (stereo not drawn),-21% (inactive)
4,CC[C@@]1(O)C(=O)OCc2c1cc1n(c2=O)Cc2cc3c(N)cccc3nc2-1,25% (inactive)
5,COC1C=COC2(C)Oc3c(C)c(O)c4c(c3C2=O)/C(=N/C2CCC(O)OC2C)C=C(NC(=O)/C(C)=C\C(=O)C2CC2C(O)C(C)C(O)C(C)C(OC(C)=O)C1C)C4=O (stereo not drawn),-8% (inactive)
6,COc1cc2c(c(OC)c1OC)-c1c(cc3c(c1OC)OCO3)CC(C)C(C)(O)C2OC(=O)c1ccccc1 (stereo not drawn),16% (inactive)
7,O=c1ssc2ncccc12,45% (inactive)
8,O=C1C2C(C(=O)N1c1ccc(OCc3ccccc3)cc1)C1c3ccccc3C2C2CCCCN21 (stereo not drawn),-12% (inactive)
9,COc1ccc(-c2cn(-c3ccc(I)cc3)c3ncnc(N)c23)cc1,-2% (inactive)
10,CCOC(=O)C(NC(=O)c1ccccc1)(N1CCN(c2cc3c(cc2F)c(=O)c(C(=O)O)cn3C2CC2)CC1)C(F)(F)F (stereo not drawn),2% (inactive)
11,C/C(=N\O)C1CC2C=C(C#N)C1N(Cc1ccccc1)C2 (stereo not drawn),-7% (inactive)
12,CC/C(=C(\c1ccccc1)c1ccc(OCCN(C)C)cc1)c1ccccc1,82% (active)
13,COc1ccccc1N=NC(C(=O)c1ccccc1)C(=O)c1ccccc1,-4% (inactive)
14,CC(O)C(O)C(O)C(/C=N\Nc1ccccc1)=N/Nc1ccccc1 (stereo not drawn),-5% (inactive)
15,COc1ccc(/C=C2\SC(=S)N(/C=C/c3nc4ccccc4[nH]c3=O)C2=O)cc1OC,7% (inactive)
16,N#CN=Nc1cc(Cl)c(N=NC#N)cc1Cl,-6% (inactive)
17,Cc1ccc(S(=O)(=O)Oc2cc(Cl)c(Cl)cc2Cl)cc1,-10% (inactive)
18,c1ccc2c(c1)Oc1cccc3cccc-2c13,8% (inactive)
19,O=C(c1ccc(Cl)cc1Cl)C(Cl)Cl,-13% (inactive)
20,CC(C)C1=CCC2C(=C1)CCC1C(C)(C(=O)O)CCCC21C (stereo not drawn) (tested in a mixture with another compound),-16% (inactive)

row,Structure (SMILES),growth inhibition
1,COc1cc(/C=C2\CCc3ccccc3C2=O)cc(OC)c1OC,2% (inactive)
2,CC(=O)[O][Bi]([c]1ccccc1)[c]1ccccc1,31% (inactive)
3,S=C(N/N=C/c1ccccn1)Nc1ccc(Cl)cc1,-12% (inactive)
4,COc1cc(CC2CC(c3ccc4c(c3)OCO4)OC2=O)cc(OC)c1OC (stereo not drawn),5% (inactive)
5,CNC1C(OC2C(OC3C(O)C(O)C(N=C(N)N)C(O)C3N=C(N)N)OC(C)C2(O)CO)OC(CO)C(O)C1O (stereo not drawn),-2% (inactive)
6,NNC(=O)CCc1ccc2ccc3ccccc3c2c1,-17% (inactive)
7,Oc1ccc2ccccc2c1C(c1ccc(Cl)cc1)c1c(O)ccc2ccccc12,21% (inactive)
8,CCCCN(CCCC)CCSc1ccc(Cl)cc1,-13% (inactive)
9,CCC(C)COC(=O)c1ccc(N=Cc2ccc(C=Nc3ccc(C(=O)OCC(C)CC)cc3)cc2)cc1 (stereo not drawn),6% (inactive)
10,CC1(C)C(=O)OC(n2cc(F)c(=O)[nH]c2=O)C1=O (stereo not drawn),-1% (inactive)
11,O=[N+]([O-])CC(SCc1ccccc1)c1ccc2c(c1)OCO2 (stereo not drawn),42% (inactive)
12,COc1cc2c(cc1[N+](=O)[O-])C(=O)C(Br)(Br)CCC2,55% (inactive)
13,OCC1OC(OCC(O)C(O)C(O)C(/C=N/Nc2ccccc2)=N/Nc2ccccc2)C(O)C(O)C1O (stereo not drawn),10% (inactive)
14,COc1ccc(N=C2C(=O)Nc3ccc(Br)cc32)cc1,19% (inactive)
15,Cn1c(=O)c2ccccc2c2ccccc21,7% (inactive)
16,CC[n+]1ccc2c(C)c3[nH]c4ccc(O)cc4c3c(C)c2c1,36% (inactive)
17,CC(=O)ON1C(=O)c2cccc3cccc(c23)C1=O,11% (inactive)
18,COc1ccc2ccc3ccccc3c2c1C=O,-2% (inactive)
19,OC1CCCc2c1cc1ccc3cccc4ccc2c1c34 (stereo not drawn),99% (active)

# Same assay, conditions: S. cerevisiae CLN2oe strain, at 33.0 µM, hits give high values
row,Structure (SMILES),growth inhibition
1,CCN(CC)CC[n+]1ccc2c(C)c3[nH]c4ccc(O)cc4c3c(C)c2c1,-8% (inactive)
2,O=[n+]1c2ccc(Cl)cc2n([O-])c2ccc(Cl)cc21,-1% (inactive)
3,CCOP(=O)(OCC)C(Cc1ccccc1)N=C(c1ccccc1)c1ccccc1 (stereo not drawn),87% (active)
4,CC[C@@]1(O)C(=O)OCc2c1cc1n(c2=O)Cc2cc3c(N)cccc3nc2-1,22% (inactive)
5,COC1C=COC2(C)Oc3c(C)c(O)c4c(c3C2=O)/C(=N/C2CCC(O)OC2C)C=C(NC(=O)/C(C)=C\C(=O)C2CC2C(O)C(C)C(O)C(C)C(OC(C)=O)C1C)C4=O (stereo not drawn),3% (inactive)
6,COc1cc2c(c(OC)c1OC)-c1c(cc3c(c1OC)OCO3)CC(C)C(C)(O)C2OC(=O)c1ccccc1 (stereo not drawn),20% (inactive)
7,O=c1ssc2ncccc12,85% (active)
8,O=C1C2C(C(=O)N1c1ccc(OCc3ccccc3)cc1)C1c3ccccc3C2C2CCCCN21 (stereo not drawn),-12% (inactive)
9,COc1ccc(-c2cn(-c3ccc(I)cc3)c3ncnc(N)c23)cc1,9% (inactive)
10,CCOC(=O)C(NC(=O)c1ccccc1)(N1CCN(c2cc3c(cc2F)c(=O)c(C(=O)O)cn3C2CC2)CC1)C(F)(F)F (stereo not drawn),6% (inactive)
11,C/C(=N\O)C1CC2C=C(C#N)C1N(Cc1ccccc1)C2 (stereo not drawn),-2% (inactive)
12,CC/C(=C(\c1ccccc1)c1ccc(OCCN(C)C)cc1)c1ccccc1,98% (active)
13,COc1ccccc1N=NC(C(=O)c1ccccc1)C(=O)c1ccccc1,94% (active)
14,CC(O)C(O)C(O)C(/C=N\Nc1ccccc1)=N/Nc1ccccc1 (stereo not drawn),18% (inactive)
15,COc1ccc(/C=C2\SC(=S)N(/C=C/c3nc4ccccc4[nH]c3=O)C2=O)cc1OC,59% (inactive)
16,N#CN=Nc1cc(Cl)c(N=NC#N)cc1Cl,-8% (inactive)
17,Cc1ccc(S(=O)(=O)Oc2cc(Cl)c(Cl)cc2Cl)cc1,-18% (inactive)
18,c1ccc2c(c1)Oc1cccc3cccc-2c13,14% (inactive)
19,O=C(c1ccc(Cl)cc1Cl)C(Cl)Cl,18% (inactive)
20,CC(C)C1=CCC2C(=C1)CCC1C(C)(C(=O)O)CCCC21C (stereo not drawn) (tested in a mixture with another compound),40% (inactive)

row,Structure (SMILES),growth inhibition
1,COc1cc(/C=C2\CCc3ccccc3C2=O)cc(OC)c1OC,15% (inactive)
2,CC(=O)[O][Bi]([c]1ccccc1)[c]1ccccc1,80% (active)
3,S=C(N/N=C/c1ccccn1)Nc1ccc(Cl)cc1,11% (inactive)
4,COc1cc(CC2CC(c3ccc4c(c3)OCO4)OC2=O)cc(OC)c1OC (stereo not drawn),7% (inactive)
5,CNC1C(OC2C(OC3C(O)C(O)C(N=C(N)N)C(O)C3N=C(N)N)OC(C)C2(O)CO)OC(CO)C(O)C1O (stereo not drawn),16% (inactive)
6,NNC(=O)CCc1ccc2ccc3ccccc3c2c1,-3% (inactive)
7,Oc1ccc2ccccc2c1C(c1ccc(Cl)cc1)c1c(O)ccc2ccccc12,83% (active)
8,CCCCN(CCCC)CCSc1ccc(Cl)cc1,-11% (inactive)
9,CCC(C)COC(=O)c1ccc(N=Cc2ccc(C=Nc3ccc(C(=O)OCC(C)CC)cc3)cc2)cc1 (stereo not drawn),-1% (inactive)
10,CC1(C)C(=O)OC(n2cc(F)c(=O)[nH]c2=O)C1=O (stereo not drawn),30% (inactive)
11,O=[N+]([O-])CC(SCc1ccccc1)c1ccc2c(c1)OCO2 (stereo not drawn),97% (active)
12,COc1cc2c(cc1[N+](=O)[O-])C(=O)C(Br)(Br)CCC2,98% (active)
13,OCC1OC(OCC(O)C(O)C(O)C(/C=N/Nc2ccccc2)=N/Nc2ccccc2)C(O)C(O)C1O (stereo not drawn),9% (inactive)
14,COc1ccc(N=C2C(=O)Nc3ccc(Br)cc32)cc1,23% (inactive)
15,Cn1c(=O)c2ccccc2c2ccccc21,22% (inactive)
16,CC[n+]1ccc2c(C)c3[nH]c4ccc(O)cc4c3c(C)c2c1,26% (inactive)
17,CC(=O)ON1C(=O)c2cccc3cccc(c23)C1=O,32% (inactive)
18,COc1ccc2ccc3ccccc3c2c1C=O,-2% (inactive)
19,OC1CCCc2c1cc1ccc3cccc4ccc2c1c34 (stereo not drawn),97% (active)

# Source: PubChem BioAssay (NCI)
